# Test results taken from PubChem BioAssay (Tox21).
# Values without a mark were called inactive. Inconclusive results are not listed. Where a call stands in place of a potency, no number is given. Calls of active or inactive are those of the source. Unless noted, the call rests on the fitted dose curve; in most records, active means well fitted curve in the direction sought with a large enough effect in the repeat runs; inconclusive means weak or mixed curves; inactive means no such curve, though single readings can be large; an effect the other way counts as inactive or inconclusive.
# How the values were obtained:
# [1] = qHTS assay to identify small molecule agonists of the estrogen receptor alpha (ER-alpha) signaling pathway in the presence of an antagonist - cell viability counter screen (AID 1259386);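 further: series mostly up to about 92 µM; cells exposed to compounds for 22 h at 37 °C before the viability read; nearly all actives have a fitted effect of over 30% in size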
# Procedure, shortened: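 The test measures whether compounds kill ER-alpha reporter cells (VM7Luc4E2) under antagonist co-treatment (ICI-182,780, 10.0nM). Fluorescence from CellTiter-Fluor is read after a 22hr exposure.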
# [2] = target: Progesterone receptor (Homo sapiens) (UniProt P06401); experiment: qHTS assay to identify small molecule agonists of the progesterone receptor (PR) signaling pathway (AID 1346784; calls by dose curve; further: nearly all actives have a fitted effect of over 30% in size)
# Procedure, shortened: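 PR-UAS-bla HEK 293T cells carrying a UAS-driven beta-lactamase reporter were seeded in medium with 2% charcoal-stripped FBS, preincubated 6 hr at 37C, then exposed to compounds in DMSO for 16 hr; agonism was read by LiveBLAzer B/G FRET fluorescence.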
# [3] = target: Progesterone receptor (Homo sapiens) (UniProt P06401); experiment: qHTS assay to identify small molecule antagonists of the progesterone receptor (PR) signaling pathway (AID 1346795; active means well fitted inhibition curve with a large enough effect in the signal ratio in the repeat runs, not every such curve was filed as active; the % refers to the signal ratio)
# Procedure, shortened: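 PR-UAS-bla HEK293T cells carrying a UAS-driven beta-lactamase reporter were plated in medium with 2% charcoal-stripped FBS and rested 6 hr at 37C. Compounds were added with 1 nM R5020 (final) for 16 hr, then FRET substrate loaded 2 hr at room temperature.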
# [4] = qHTS assay to identify small molecule antagonists of the progesterone receptor (PR) signaling pathway - cell viability counter screen (AID 1346798); further: series mostly up to about 92 µM; nearly all actives have a fitted effect of over 50% in size
# Procedure, shortened: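 PR-UAS-bla HEK293T cells in medium with 2% charcoal-stripped FBS were treated with compounds plus R5020 for 16 hr at 37C. Cell viability was then read by CellTiter-Glo luminescence after 30 min at room temperature in the same wells.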
# [5] = qHTS assay to identify small molecule agonists of the progesterone receptor (PR) signaling pathway - cell viability counter screen (AID 1346799; calls by dose curve; further: nearly all actives have a fitted effect of over 45% in size)
# Procedure, shortened: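 PR-UAS-bla HEK293T cells, 3,000 per well in medium with 2% charcoal-stripped FBS, were preincubated 6 hr at 37C, then exposed to compounds for 16 hr; viability was read as CellTiter-Glo luminescence after 30 min at room temperature.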
# [6] = qHTS assay to identify small molecule antagonists of the TGF-beta/Smad signaling pathway - cell viability counter screen (AID 1346824); further: nearly all actives have a fitted effect of over 50% in size
# Procedure, shortened: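 Cytotoxicity counter-screen run in the same wells as the beta-lactamase Smad reporter read: CellTiter-Glo luminescence after 30 min at room temperature. HEK 293T SBE-bla cells had 5 hr compound exposure at 37 C with TGF-beta1 (0.25 ng/mL stock).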
# [7] = qHTS assay to identify small molecule agonists of the TGF-beta/Smad signaling pathway - cell viability counter screen (AID 1346829); further: top concentration of the series differs between compounds; nearly all actives have a fitted effect of over 45% in size
# Procedure, shortened: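 Tox21 qHTS format: SBE-bla HEK 293T cells treated with DMSO-dissolved compounds for 5 hr; CellTiter-Glo luminescence after 30 min at room temperature.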
# [8] = qHTS assay to identify small molecule agonists of the TGF-beta/Smad signaling pathway (AID 1346859; active means well fitted activation curve with a large enough effect in the signal ratio in the repeat runs, not every such curve was filed as active; the % refers to the signal ratio; further: series mostly up to about 77 µM)
# Procedure, shortened: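 HEK 293T cells stably carrying a beta-lactamase reporter driven by the Smad binding element were seeded overnight, exposed to DMSO-dissolved compounds for 5 hr at 37 C, 5% CO2, then loaded with FRET substrate for 2 hr at room temperature.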
# [9] = target: Thyrotropin-releasing hormone receptor (Homo sapiens) (UniProt P34981); experiment: qHTS assay to identify small molecule antagonists of the thyrotropin-releasing hormone receptor (TRHR) signaling pathway (AID 1346877; active means well fitted inhibition curve with a large enough effect in the repeat runs, not every such curve was filed as active; further: series mostly up to about 51 µM)
# Procedure, shortened: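 Overnight-plated (18 h, 37 °C) HEK293 cells expressing TRHR were dye-loaded 2 h, treated with compound, then stimulated with TRH at 1 nM final. Fluorescence intensity was captured every second for 3 min.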
# [10] = Human pregnane X receptor (PXR) small molecule agonists, qHTS cell viability counter screen (AID 1346977); further: nearly all actives have a fitted effect of over 50% in size
# Procedure, shortened: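 PXR-Luc HepG2 cells in medium with 5% charcoal-stripped FBS were pre-incubated 5hr, then exposed to compounds for 24hr at 37C. Viability was read in the same wells by CellTiter-Fluor fluorescence, reagent added after 23hr with a 1hr incubation.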
# [11] = Caspase-3/7 induction in HepG2 cells by small molecules, qHTS assay (AID 1346978); further: nearly all actives have a fitted effect of over 15% in size
# Procedure, shortened: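 Caspase-3/7 induction was measured by Caspase-Glo 3/7 luminescence (30 min, room temperature) after a 17 hr compound exposure of wild-type HepG2 cells seeded at 2,000 per well and pre-incubated 5 hr.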
# [12] = Caspase-3/7 induction in CHO-K1 cells by small molecules, qHTS cell viability counter screen (AID 1346979); further: nearly all actives have a fitted effect of over 35% in size
# Procedure, shortened: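 Wild-type CHO-K1 cells were seeded at 1,500 per well, rested 5hr at 37 C, then exposed to compounds in DMSO. After 16hr, CellTiter-Fluor reagent was added and fluorescence read 1hr later as the viability measure.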
# [13] = Caspase-3/7 induction in HepG2 cells by small molecules, qHTS cell viability counter screen (AID 1346981); further: series mostly up to about 92 µM; nearly all actives have a fitted effect of over 30% in size
# Procedure, shortened: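 Treatment of HepG2 cells with DMSO-delivered compounds ran 16 hr at 37 C following a 5-hr pre-incubation of 2,000 cells/well. CellTiter-Fluor fluorescence, read after 1 hr, served as the viability measure in a qHTS format.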
# [14] = target: Nuclear receptor subfamily 1 group I member 2 (Homo sapiens) (UniProt O75469); experiment: Human pregnane X receptor (PXR) small molecule agonists, qHTS assay (AID 1346982); further: nearly all actives have a fitted effect of over 35% in size; further: potency means the concentration at half of the fitted maximal effect
# Procedure, shortened: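 Stable HepG2 line reporting PXR-mediated CYP3A4 expression via luciferase. Treatment: 24 hr with compounds in DMSO at 37 C. Detection: ONE-Glo luminescence.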
# [15] = target: Acetylcholinesterase (Homo sapiens) (UniProt P22303); experiment: Acetylcholinesterase (AChE) small molecule antagonists: colormetric cell-based qHTS assay (AID 1347395; calls by dose curve; further: nearly all actives have a fitted effect of over 30% in size)
# Procedure, shortened: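 SH-SY5Y cells, plated overnight at 37 C, were exposed to compounds for 30 min at 37 C and 5% CO2. Acetylthiocholine plus DTNB was then added, and thiocholine from endogenous AChE was quantified colorimetrically after 90 min at 37 C.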
# [16] = Caspase-3/7 induction in CHO-K1 cells by small molecules, qHTS assay (AID 1346980); further: nearly all actives have a fitted effect of over 15% in size
# Procedure, shortened: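 Luminescent Caspase-Glo 3/7 read (30min, room temperature) quantified apoptosis induction. Cells were wild-type CHO-K1, treated with compound for 17hr at 37 C and 5% CO2.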
# [17] = target: Thyrotropin-releasing hormone receptor (Homo sapiens) (UniProt P34981); experiment: qHTS assay to identify small molecule agonists of the thyrotropin-releasing hormone receptor (TRHR) signaling pathway (AID 1346891; calls by dose curve; further: series mostly up to about 58 µM)
# Procedure, shortened: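 TRHR-expressing HEK293 cells were plated 18 h at 37 °C/5% CO2, loaded with calcium dye 2 h at 37 °C, then given compound in DMSO; fluorescence was read kinetically for 3 min at 1 s intervals.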
# [18] = target: Nuclear receptor subfamily 1 group I member 2 (Rattus norvegicus) (UniProt Q9R1A7); experiment: Rat pregnane X receptor (rPXR) activation by small molecules, qHTS assay (AID 1346983); settings: rPXR luciferase reporter cells, One-Glo luminescence, 24 h; stronger effect = higher value; further: nearly all actives have a fitted effect of over 20% in size
# Procedure, shortened: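 Luminescent readout (One-Glo luciferase, 30 min room temperature) followed 24 hr compound treatment at 37 C of rPXR cells plated 2,000 per well and preincubated 5hr; qHTS format with compounds delivered in DMSO.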
# [19] = target: Nuclear receptor subfamily 1 group I member 2 (Homo sapiens) (UniProt O75469); experiment: CYP3A4 induction through human pregnane X receptor (PXR) by small molecules, qHTS assay (AID 1346984); further: nearly all actives have a fitted effect of over 40% in size
# Procedure, shortened: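 After 24 h at 37C with compound, DPX-2 cells (HepG2, co-transfected PXR response element and CYP3A4 promoter-luciferase) got 3uM final P450-Glo Luciferin-IPA for 3 h; One-Glo luminescence followed.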
# [20] = target: Nuclear receptor subfamily 1 group I member 2 (Homo sapiens) (UniProt O75469); experiment: Human pregnane X receptor (PXR) activation by small molecules, qHTS assay (AID 1346985); further: nearly all actives have a fitted effect of over 40% in size
# Procedure, shortened: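 DPX-2 cells (HepG2 co-transfected with a PXR response element and a CYP3A4-promoter luciferase construct) were seeded at 2,000 per well, rested 5 hr at 37C, then exposed to DMSO-dissolved compounds for 24 hr. Activation was read as luciferase luminescence.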
# Chain of Thyrotropin-releasing hormone receptor (Homo sapiens) (P34981 whole entry, looked up): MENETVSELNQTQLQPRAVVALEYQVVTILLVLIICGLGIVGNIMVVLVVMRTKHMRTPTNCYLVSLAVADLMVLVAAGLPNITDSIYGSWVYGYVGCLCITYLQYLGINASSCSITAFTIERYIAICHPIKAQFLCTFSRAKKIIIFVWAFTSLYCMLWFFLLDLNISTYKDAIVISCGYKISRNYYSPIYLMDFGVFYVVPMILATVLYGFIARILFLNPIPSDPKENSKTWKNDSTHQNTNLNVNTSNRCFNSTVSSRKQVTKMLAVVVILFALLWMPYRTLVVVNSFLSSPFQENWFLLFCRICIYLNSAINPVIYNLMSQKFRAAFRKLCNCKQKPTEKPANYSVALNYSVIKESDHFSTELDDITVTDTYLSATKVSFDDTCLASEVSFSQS
# Chain of Progesterone receptor (Homo sapiens) (P06401 whole entry, looked up): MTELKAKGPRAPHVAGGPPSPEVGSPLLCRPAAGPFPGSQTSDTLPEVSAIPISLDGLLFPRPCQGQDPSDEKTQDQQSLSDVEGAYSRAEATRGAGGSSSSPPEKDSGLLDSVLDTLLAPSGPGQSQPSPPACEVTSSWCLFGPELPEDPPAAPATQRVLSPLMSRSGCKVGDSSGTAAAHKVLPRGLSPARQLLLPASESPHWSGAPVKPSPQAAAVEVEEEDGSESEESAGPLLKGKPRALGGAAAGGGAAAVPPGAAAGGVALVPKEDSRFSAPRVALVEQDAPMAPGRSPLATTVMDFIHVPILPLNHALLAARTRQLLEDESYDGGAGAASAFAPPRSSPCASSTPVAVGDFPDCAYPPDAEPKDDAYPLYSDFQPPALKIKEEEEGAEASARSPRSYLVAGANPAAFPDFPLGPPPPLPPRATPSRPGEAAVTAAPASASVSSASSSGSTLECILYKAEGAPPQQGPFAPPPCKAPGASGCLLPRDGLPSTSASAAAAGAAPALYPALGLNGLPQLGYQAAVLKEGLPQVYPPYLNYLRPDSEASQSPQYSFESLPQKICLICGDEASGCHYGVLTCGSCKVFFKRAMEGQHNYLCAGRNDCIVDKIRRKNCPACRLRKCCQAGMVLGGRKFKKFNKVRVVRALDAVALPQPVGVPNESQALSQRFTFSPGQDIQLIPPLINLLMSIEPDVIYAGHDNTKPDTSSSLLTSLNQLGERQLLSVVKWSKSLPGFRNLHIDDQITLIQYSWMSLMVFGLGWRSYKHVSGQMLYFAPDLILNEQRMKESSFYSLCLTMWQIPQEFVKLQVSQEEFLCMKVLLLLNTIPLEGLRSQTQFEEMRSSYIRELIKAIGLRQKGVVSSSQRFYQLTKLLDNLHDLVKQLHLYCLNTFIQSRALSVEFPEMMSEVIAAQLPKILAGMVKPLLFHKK
# Chain of Acetylcholinesterase (Homo sapiens) (P22303 whole entry, looked up): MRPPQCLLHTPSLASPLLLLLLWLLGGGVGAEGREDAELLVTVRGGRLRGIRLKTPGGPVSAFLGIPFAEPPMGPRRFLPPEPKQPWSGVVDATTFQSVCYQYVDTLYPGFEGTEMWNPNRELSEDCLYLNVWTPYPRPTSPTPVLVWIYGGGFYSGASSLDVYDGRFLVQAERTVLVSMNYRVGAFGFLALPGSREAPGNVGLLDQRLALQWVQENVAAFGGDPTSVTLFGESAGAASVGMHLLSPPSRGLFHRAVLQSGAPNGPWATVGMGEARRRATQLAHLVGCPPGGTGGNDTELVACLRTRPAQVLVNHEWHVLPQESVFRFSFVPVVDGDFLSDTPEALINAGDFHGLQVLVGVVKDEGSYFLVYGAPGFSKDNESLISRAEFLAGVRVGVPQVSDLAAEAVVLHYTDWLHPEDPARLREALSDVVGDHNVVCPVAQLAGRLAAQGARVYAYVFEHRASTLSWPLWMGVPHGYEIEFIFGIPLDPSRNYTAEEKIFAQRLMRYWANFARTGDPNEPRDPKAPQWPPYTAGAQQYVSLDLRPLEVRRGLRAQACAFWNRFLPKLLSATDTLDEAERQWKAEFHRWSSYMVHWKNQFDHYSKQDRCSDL
# Chain of Nuclear receptor subfamily 1 group I member 2 (Homo sapiens) (O75469 whole entry, looked up): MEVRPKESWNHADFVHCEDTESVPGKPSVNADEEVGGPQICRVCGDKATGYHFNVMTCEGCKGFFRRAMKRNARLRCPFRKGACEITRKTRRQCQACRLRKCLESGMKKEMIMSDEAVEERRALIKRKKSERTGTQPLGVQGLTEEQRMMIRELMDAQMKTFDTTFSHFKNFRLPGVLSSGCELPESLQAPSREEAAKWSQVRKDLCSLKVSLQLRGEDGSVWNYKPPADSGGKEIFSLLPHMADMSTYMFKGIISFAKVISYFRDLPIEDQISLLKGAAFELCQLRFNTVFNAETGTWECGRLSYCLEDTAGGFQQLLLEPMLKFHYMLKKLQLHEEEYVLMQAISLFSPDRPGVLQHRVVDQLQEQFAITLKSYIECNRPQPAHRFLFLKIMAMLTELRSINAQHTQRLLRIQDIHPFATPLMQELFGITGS
# Chain of Nuclear receptor subfamily 1 group I member 2 (Rattus norvegicus) (Q9R1A7 whole entry, looked up): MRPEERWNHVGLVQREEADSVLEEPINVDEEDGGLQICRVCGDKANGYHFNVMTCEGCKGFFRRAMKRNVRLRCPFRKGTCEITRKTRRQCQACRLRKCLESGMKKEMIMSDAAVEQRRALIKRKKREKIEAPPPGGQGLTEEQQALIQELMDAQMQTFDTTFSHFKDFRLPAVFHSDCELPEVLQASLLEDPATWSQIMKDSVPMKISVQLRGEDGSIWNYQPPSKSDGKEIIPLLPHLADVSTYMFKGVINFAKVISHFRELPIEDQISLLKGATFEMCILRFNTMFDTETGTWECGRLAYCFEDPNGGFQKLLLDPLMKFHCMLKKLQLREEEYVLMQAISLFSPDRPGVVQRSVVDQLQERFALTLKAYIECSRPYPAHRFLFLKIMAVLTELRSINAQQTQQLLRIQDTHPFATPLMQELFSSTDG
smiles,measurement,setting,value
COc1ccccc1OC,Potency,[1],inactive
same,Potency,[2],inactive
same,Potency,[3],inactive
same,Potency,[4],inactive
same,Potency,[5],inactive
same,outcome,[6],inactive
same,Potency,[7],inactive
same,outcome,[8],inactive
same,Potency,[9],inactive
same,Potency,[10],inactive
same,outcome,[11],inactive
same,Potency,[12],inactive
same,Potency,[13],inactive
same,Potency,[14],inactive
same,Potency,[15],inactive
CCOC(=O)CCl,Potency,[1],inactive
same,Potency,[2],inactive
same,Potency,[3],inactive
same,Potency,[4],inactive
same,Potency,[5],inactive
same,outcome,[6],inactive
same,Potency,[7],inactive
same,outcome,[8],inactive
same,Potency,[10],inactive
same,outcome,[11],inactive
same,Potency,[12],inactive
same,outcome,[16],inactive
same,Potency,[13],inactive
same,Potency,[15],inactive
OP(O)c1ccccc1,Potency,[1],inactive
same,Potency,[2],inactive
same,Potency,[3],inactive
same,Potency,[4],inactive
same,Potency,[5],inactive
same,outcome,[6],inactive
same,Potency,[7],inactive
same,Potency,[9],inactive
same,outcome,[17],inactive
same,Potency,[10],inactive
same,outcome,[11],inactive
same,Potency,[12],inactive
same,outcome,[16],inactive
same,Potency,[13],inactive
same,Potency,[14],inactive
same,Potency,[15],inactive
Cc1ccc2c(c1)C1CN(C)CCC1N2 (configuration not stated),"activity change, negative = cytotoxicity",[1],-4.97% [at 19 µM]
same,activation,[2],-0.799% [at 19 µM]
same,"activity change, negative = inhibition",[3],5.78% [at 18.9 µM]
same,"activity change, negative = cytotoxicity",[4],-15.8% [at 18.9 µM]
same,"activity change, negative = cytotoxicity",[5],-23.2% [at 19 µM]
same,"viability change, negative = cytotoxic",[6],0.721% [at 15.8 µM]
same,"activity change, negative = cytotoxicity",[7],-8.68% [at 15.8 µM]
same,activation,[8],3.74% [at 15.8 µM]
same,"activity change, negative = cytotoxicity",[10],-7.69% [at 19 µM]
same,caspase activation,[11],-1.19% [at 19 µM]
same,"activity change, negative = cytotoxicity",[12],-2.08% [at 19 µM]
same,"activity change, negative = cytotoxicity",[13],-0.14% [at 19 µM]
same,activation,[14],-3.35% [at 19 µM]
same,max activation,[18],1.15%
same,Potency,[19],inactive
same,Potency,[20],inactive
same,"activity, negative = inhibition",[15],-0.458% [at 23.6 µM]
COc1cc(CCN)cc(OC)c1OC,Potency,[1],inactive
same,Potency,[2],inactive
same,Potency,[3],inactive
same,Potency,[4],inactive
same,Potency,[5],inactive
same,outcome,[6],inactive
same,Potency,[7],inactive
same,outcome,[8],inactive
same,Potency,[10],inactive
same,outcome,[11],inactive
same,Potency,[12],inactive
same,outcome,[16],inactive
same,Potency,[13],inactive
same,Potency,[14],inactive
same,Potency,[15],inactive
NCC1(CC(=O)O)CCCCC1,Potency,[1],inactive
same,Potency,[2],inactive
same,Potency,[3],inactive
same,Potency,[4],inactive
same,Potency,[5],inactive
same,outcome,[6],inactive
same,Potency,[7],inactive
same,outcome,[8],inactive
same,Potency,[9],inactive
same,Potency,[10],inactive
same,outcome,[11],inactive
same,Potency,[12],inactive
same,outcome,[16],inactive
same,Potency,[13],inactive
same,Potency,[14],inactive
same,Potency,[15],inactive
c1cncc([C@@H]2CCCCN2)c1,Potency,[1],inactive
same,Potency,[2],inactive
same,Potency,[3],inactive
same,Potency,[4],inactive
same,Potency,[5],inactive
same,outcome,[6],inactive
same,Potency,[7],inactive
same,outcome,[8],inactive
same,Potency,[9],inactive
same,outcome,[17],inactive
same,Potency,[10],inactive
same,outcome,[11],inactive
same,outcome,[16],inactive
same,Potency,[13],inactive
same,Potency,[14],21.7 µM (active)
same,Potency,[15],inactive
C/C=C/CC#N,Potency,[1],inactive
same,Potency,[2],inactive
same,Potency,[3],inactive
same,Potency,[4],inactive
same,Potency,[5],inactive
same,outcome,[6],inactive
same,Potency,[7],inactive
same,outcome,[8],inactive
same,Potency,[9],inactive
same,outcome,[17],inactive
same,Potency,[10],inactive
same,outcome,[11],inactive
same,Potency,[12],inactive
same,Potency,[15],inactive
CCCC(C)C1(CC)C(=O)N=C(S)NC1=O (configuration not stated),Potency,[1],inactive
same,Potency,[2],inactive
same,Potency,[3],inactive
same,Potency,[4],inactive
same,Potency,[5],inactive
same,outcome,[6],inactive
same,Potency,[7],inactive
same,outcome,[8],inactive
same,Potency,[9],inactive
same,Potency,[10],inactive
same,outcome,[11],inactive
same,Potency,[12],inactive
same,Potency,[13],inactive
same,max activation,[18],-4.4%
